# The supplement of paper PMC6555819
# Experiments:
# Assay in all cases: PBM binding z-score (relative to random genomic background probes); higher = stronger binding; sequences stand for … in GC…GCGATTGACAGCGTAGAATGAAGG
# [1] = tested on: FXR:RXRa (NR concentration 270 nM, RXRa partner concentration 90 nM)
# Outline: (§1)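 Ligand-free nuclear receptor dimers were bound for 1 h to custom Agilent 4×180K protein-binding microarrays. Detection used antibodies against each partner (one per run). Binding z-scores rest on regression-normalized fluorescence, with random background probes as the reference.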
# [2] = tested on: LXRa:RXRa (NR concentration 270 nM, RXRa partner concentration 90 nM)
# Outline: as §1
# [3] = tested on: LXRa homodimer (NR concentration 270 nM)
# Outline: as §1
# [4] = tested on: LXRb:RXRa (NR concentration 270 nM, RXRa partner concentration 90 nM)
# Outline: as §1
# [5] = tested on: LXRb homodimer (NR concentration 270 nM)
# Outline: as §1
# [6] = tested on: PPARa:RXRa (NR concentration 270 nM, RXRa partner concentration 90 nM)
# Outline: as §1
# [7] = tested on: PPARg:RXRa (NR concentration 180 nM, RXRa partner concentration 90 nM)
# Outline: as §1
# [8] = tested on: PPARg:RXRa 270nM:90nM, anti-RXR (NR concentration 270 nM, RXRa partner concentration 90 nM)
# Outline: as §1
# [9] = tested on: PPARg:RXRa 30nM:10nM, anti-RXR (NR concentration 30 nM, RXRa partner concentration 10 nM)
# Outline: as §1
# [10] = tested on: PPARg:RXRa 90nM:30nM, anti-RXR (NR concentration 90 nM, RXRa partner concentration 30 nM)
# Outline: as §1
# [11] = tested on: PPARg:RXRa DBDmut IVT, anti-RXR (DBD mutation: RXRa K156A/R161A, NR concentration 270 nM, RXRa partner concentration 90 nM)
# Outline: as §1
# [12] = tested on: PPARg:RXRa IVT, anti-PPARg (NR concentration 270 nM, RXRa partner concentration 90 nM)
# Outline: as §1
# [13] = tested on: PPARg DBDmut:RXRa IVT, anti-PPARg (DBD mutation: PPARg1 K132A/R137A, NR concentration 270 nM, RXRa partner concentration 90 nM)
# Outline: as §1
# [14] = tested on: PPARg DBDmut IVT, anti-PPARg (DBD mutation: PPARg1 K132A/R137A, NR concentration 270 nM)
# Outline: as §1
# [15] = tested on: PPARg homodimer (NR concentration 180 nM)
# Outline: as §1
# [16] = tested on: PXR:RXRa (NR concentration 270 nM, RXRa partner concentration 90 nM)
# Outline: as §1
# [17] = tested on: PXR homodimer (NR concentration 270 nM)
# Outline: as §1
# [18] = tested on: RARa:RXR (NR concentration 270 nM, RXRa partner concentration 90 nM)
# Outline: as §1
# [19] = tested on: RARa homodimer (NR concentration 270 nM)
# Outline: as §1
# [20] = tested on: RARb:RXRa (NR concentration 270 nM, RXRa partner concentration 90 nM)
# Outline: as §1
Sequence,PBM binding z-score [1],PBM binding z-score [2],PBM binding z-score [3],PBM binding z-score [4],PBM binding z-score [5],PBM binding z-score [6],PBM binding z-score [7],PBM binding z-score [8],PBM binding z-score [9],PBM binding z-score [10],PBM binding z-score [11],PBM binding z-score [12],PBM binding z-score [13],PBM binding z-score [14],PBM binding z-score [15],PBM binding z-score [16],PBM binding z-score [17],PBM binding z-score [18],PBM binding z-score [19],PBM binding z-score [20]
CGTCCAAGGTCAAAGATCAGTGAAGAGATGACGG,6.99,5.44,0.528,4.2,1.25,5.75,6.08,6.43,3.08,5.64,3.3,3.88,0.698,-0.108,2.98,4.59,1.01,5.63,1.03,5.16
CTACCAAGGTGGACAAGGTCGTTGATTACTATTC,0.175,0.496,0.259,0.805,-0.653,0.861,0.061,0.155,-0.189,-0.0308,0.0779,0.0174,-1.17,0.143,0.0242,1.28,0.687,1.16,0.219,0.561
TGAATGAAGTTATAAGATCAGGGAACGTTGCAAA,-0.521,-0.697,-0.369,-0.457,-0.454,-0.296,0.116,-0.239,0.157,-0.0808,-1.2,-0.333,0.559,0.214,-0.63,-0.502,-0.359,-0.42,0.115,-1.82
TCTGCTAGGTCGACGATGGTCAGCTAATCTGCTA,-0.0207,0.0577,-1.03,-0.332,-1.02,0.202,-0.26,0.642,1.2,0.698,1.12,0.905,-0.448,-0.108,-1.39,-0.185,-1.16,0.0229,-1.42,1.16
CCGAGTAGGTTATGTGGCATTCAGGCAACGGTGA,0.192,0.353,0.0932,0.0215,-0.284,0.798,0.853,1.85,-0.095,0.651,3.28,2.2,-0.431,-0.42,0.696,-0.298,-0.313,-0.131,0.978,0.573
CCGACTGGGGCATAATGTTACCATAAGCCAGCCC,-0.414,-0.333,-0.335,-0.186,-0.735,0.127,1.15,1.01,-0.289,0.632,2.47,2.12,-0.872,-0.687,0.105,-0.537,-0.468,-0.283,-0.0507,0.133
